D1 ag: activates the human D1 dopamine receptor; P21728; HEK293 T-REx D1 cells, calcium flux, agonist mode; activation, % at 2 µM; 1% of 360,000 active; note: 0% is about no effect
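Agonism was scored from calcium flux recorded over 180 s (1 read/s) after pintool compound addition, following a 10-cycle baseline. Cells were inducible force-coupled HEK293 TREx D1, plated overnight at 30 C and loaded with no-wash calcium dye.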
D1 antag: antagonists of human D1 dopamine receptor; P21728; HEK293 TREx D1 cells, calcium flux, dopamine EC80; hits give low values; activity change, negative = inhibition, % at 10 µM; 3.2% of 360,000 active; AID 504652; in the data active = activity change below about -30%; note: % is set by controls: 0 for no effect and ±100 for the full control effect
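Calcium flux readout: force-coupled, inducible Hek293 Trex D1 line, cells induced overnight at 30 C with tetracycline, dye-loaded 30–90 min at RT. Antagonism scored against EC80 dopamine challenge given 180 s after compound.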
TRHR agonist: activates the human TRH receptor; TRHR cells, calcium flux fluo-8, FDSS agonist mode; P34981; 0.18% of 360,000 active; activation, % at 2 µM; note: 0% is about no effect
Target sequence (P34981 whole entry, looked up): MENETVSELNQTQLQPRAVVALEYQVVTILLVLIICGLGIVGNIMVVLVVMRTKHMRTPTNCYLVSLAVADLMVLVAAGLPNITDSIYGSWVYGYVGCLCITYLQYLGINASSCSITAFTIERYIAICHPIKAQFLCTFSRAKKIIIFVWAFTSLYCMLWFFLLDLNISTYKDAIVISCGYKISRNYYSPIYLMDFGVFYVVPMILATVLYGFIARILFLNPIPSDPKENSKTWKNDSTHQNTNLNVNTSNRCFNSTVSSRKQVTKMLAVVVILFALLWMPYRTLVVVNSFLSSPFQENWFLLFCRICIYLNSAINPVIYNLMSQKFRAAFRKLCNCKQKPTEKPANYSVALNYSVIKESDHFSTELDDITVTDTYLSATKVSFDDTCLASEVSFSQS
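In this calcium-flux screen, cells bearing human TRHR are dye-loaded with fluo-8, baselined for 10 cycles, then exposed to library compounds; positive kinetic calcium responses during the agonist phase mark hits, with TRH as control.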
D1 potentiator: potentiators of human D1 dopamine receptor | potentiation, % at 10 µM | P21728 | HEK293 TREx D1 cells, calcium flux, dopamine EC20 potentiation | 0.036% of 360,000 active; in the data active = potentiation above about 30%; note: 0% is about no effect
TRHR enhancer: allosteric enhancers of human TRH receptor. P34981. TRHR cells, fluo-8 calcium fluorescence, EC20 TRH enhancement. enhancement, % at 2 µM. 0.66% of 360,000 active; in the data active = enhancement above about 30%; note: 0% is about no effect
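Enhancer read-out: after compound pinning and an initial kinetic agonist-mode read, an EC20 of TRH (10 nM final) was injected and fluo-8 calcium signal (Ex 480/Em 530) followed at 1 s/cycle for 100 cycles in TRHR-expressing cells.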
* = called active by the depositor; x = not tested or not shown; ! = not active in a repeat. An excerpt weighted towards active compounds, which were near 4.6% of everything screened. Cut-off read from the data, not from the text of the source, unless noted: active = activation above about 30%; inactive = the rest.

SMILES | D1 ag | D1 antag | TRHR agonist | D1 potentiator | TRHR enhancer
Cc1cccc(NC(=S)NCCC(C)C)c1 | 227* | 0 | -1 | -5 | 10
CC(C)C(=O)N1CCc2cc(-c3csc(N)n3)ccc21 | 2 | -43* | 0 | -6 | 4
CS(=O)(=O)N1CCc2cc(C(=O)NC3CC3)ccc21 | 4 | -37* | 0 | -3 | -7
CC(NC(=O)c1ccc(Cl)cc1Cl)C(c1ccccc1)N1CCOCC1 (stereo unspecified) | 1 | -3 | -2 | 0 | -2
CCSc1nc(C)c(C)c(=O)[nH]1 | 1 | -24 | -1 | -5 | 8
Cc1ccc(-c2nc(S(=O)(=O)c3ccc(C)cc3)c(SCC(=O)c3ccccc3)o2)cc1 | 8 | 2 | 1 | -1 | -10
CCOc1ccc(N2C(=O)/C(=C/c3cccs3)N(C)C2=S)cc1 | 7 | -37* | 1 | -8 | -7
Cc1ccc(C)c(N2CCN(C(=O)CN3C(=O)COc4ccc(S(=O)(=O)N5CCOCC5)cc43)CC2)c1 | -2 | -3 | 0 | 2 | 4
COc1ccc(S(=O)(=O)N2CCC(n3c(C)nc4cccnc43)CC2)cc1Cl | 15 | -34* | 2 | -4 | -2
CCc1ccc(/C=C2/SC(=S)N(CCCC(=O)Nc3ccccc3C(=O)O)C2=O)cc1 | 0 | -32* | 1 | -1 | 4
CC1(C)C(C=C(Cl)Cl)C1C(=O)Nc1ccc([N+](=O)[O-])cc1 (stereo unspecified) | 6 | -31* | 1 | -7 | -6
CCOC(=O)C1CCCN(S(=O)(=O)Cc2ccccc2Cl)C1 (stereo unspecified) | 2 | -31* | 0 | -8 | -9
CCSC1=N/C(=C\c2ccc(C(=O)O)cc2)C(=O)S1 | 2 | -18 | 0 | -8 | -6
N#C/C(=C\c1ccccn1)c1nc2ccccc2s1 | 148* | -3 | 45* | 7 | 3
COc1ccc(NC(=O)CC2C(=O)N(c3cccc(OC)c3)C(=O)N2Cc2ccc3c(c2)OCO3)cc1 (stereo unspecified) | 2 | -8 | 0 | 1 | -6
Cc1cccc(C)c1NC(=O)CSc1nnc(C)n1CC1CCCO1 (stereo unspecified) | 3 | 5 | 1 | -1 | 6
CN(Cc1ccccc1)CC(O)COc1ccc(CNCc2ccc(Cl)s2)cc1 (stereo unspecified) | 54* | -41* | 9 | -5 | -3
Cc1nn(-c2cccc(Cl)c2)c2c1C(c1cccnc1)C(C#N)=C(N)O2 (stereo unspecified) | 7 | -36* | 0 | -1 | 0
CCCCCN(C(=O)CCC(=O)OCC(=O)N(C)Cc1ccccc1C)c1c(N)n(CCCC)c(=O)[nH]c1=O | 5 | 5 | 0 | 3 | -14
COc1cccc(NC(=O)c2ccccc2-c2nc(-c3ccc(Cl)cc3)no2)c1 | 7 | -33* | -1 | 3 | -1
COC(=O)c1cc2sc(Cl)cc2n1Cc1cc(C)ccc1C | 1 | -16 | 0 | -3 | -2
CC(=O)Nc1ccc(NS(=O)(=O)c2ccc3c(c2)CC(C)N3C(=O)C2CCC2)cc1 (stereo unspecified) | 0 | 6 | 0 | -1 | 46*
CCc1ccc(NC(=O)c2cc3c(COC(C)=O)cnc(C)c3oc2=O)cc1 | 0 | -6 | 1 | 0 | -2
CCOC(=O)N1CCC(NC(=O)c2ccc(N3CCC4(CC3)OCCO4)c([N+](=O)[O-])c2)CC1 | 3 | 8 | 0 | -7 | 3
CCOc1ccc(NC(=O)N2CCN3CCCCC3C2)cc1 (stereo unspecified) | -1 | 5 | 0 | -1 | -1
SMILES | D1 ag | D1 antag | TRHR agonist | D1 potentiator | TRHR enhancer
COc1ccc(-n2c(SCC(=O)Nc3ccc(C)cc3)nc(O)c(Cc3ccccc3)c2=O)cc1 | 6 | -51* | 0 | 1 | 3
O=S(=O)(c1ccc(S(=O)(=O)N2CCCC2)cc1)N1CCCCCC1 | 3 | -39* | -1 | -4 | 3
CCN1CCN(c2ccc(NC(=O)c3ccc(C#N)cc3F)cc2Cl)CC1 | 11 | -43* | 1 | -11 | 0
Cc1ccc(Cl)cc1NC(=O)C(C)n1nnc2sc3c(c2c1=O)CCCC3 (stereo unspecified) | 2 | -4 | -1 | 0 | -6
Cc1ccccc1C1CC(c2ccc(Br)cc2)Nc2nc(N)nn21 (stereo unspecified) | 3 | 5 | 1 | 1 | 40*
CCCCCCOc1ccc(C2C(=O)N(C3CCCCC3)CC(=O)N2CCC)cc1 (stereo unspecified) | 3 | 18 | 0 | 2 | 5
